Assay [1] in a line: Quantitative High-Throughput drug screen in 47 multiple myeloma cell lines against the NCATS MIPE library collection: KMS34_JCRB cell viability assay (AID 1918985). Also: nearly all actives have a fitted effect of over 40% in size. In a few lines: (§1)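 500 cells/well; MIPE 4.0 drugs pin-transferred; 48 h, 37C, 5% CO2. CellTiter-Glo, 5 min RT, luminescence. Controls: DMSO 100%, media 0%.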
Assay [2] in a line: Quantitative High-Throughput drug screen in 47 multiple myeloma cell lines against the NCATS MIPE library collection: OCIMY7_PLB cell viability assay (AID 1918987). Also: nearly all actives have a fitted effect of over 65% in size. In a few lines:
as §1

The nature of assay [3]: Quantitative High-Throughput drug screen in 47 multiple myeloma cell lines against the NCATS MIPE library collection: OCIMY5_PLB cell viability assay (AID 1918988). Also: nearly all actives have a fitted effect of over 65% in size. In short, it runs like this: as §1
The nature of assay [4]: Quantitative High-Throughput drug screen in 47 multiple myeloma cell lines against the NCATS MIPE library collection: OPM1_PLB cell viability assay (AID 1918989). Also: nearly all actives have a fitted effect of over 40% in size. In short, it runs like this:
as §1

A short description of assay [5]: Quantitative High-Throughput drug screen in 47 multiple myeloma cell lines against the NCATS MIPE library collection: U266_ATCC cell viability assay (AID 1919864). Also: nearly all actives have a fitted effect of over 35% in size. In short, it runs like this: as §1
Assay [6] is described as follows: Quantitative High-Throughput drug screen in 47 multiple myeloma cell lines against the NCATS MIPE library collection: XG6_PLB cell viability assay (AID 1919865). Also: nearly all actives have a fitted effect of over 40% in size. In a few lines: as §1
Assay [7] can be described thus: Quantitative High-Throughput drug screen in 47 multiple myeloma cell lines against the NCATS MIPE library collection: XG1_PLB cell viability assay (AID 1919866). Also: nearly all actives have a fitted effect of over 35% in size. In short, it runs like this:
as §1

A short description of assay [8]: Quantitative High-Throughput drug screen in 47 multiple myeloma cell lines against the NCATS MIPE library collection: VP6_DJ cell viability assay (AID 1919867). Also: nearly all actives have a fitted effect of over 40% in size. In a few lines:
as §1

A short description of assay [9]: Quantitative High-Throughput drug screen in 47 multiple myeloma cell lines against the NCATS MIPE library collection: UTMC2_PLB cell viability assay (AID 1919868). Also: nearly all actives have a fitted effect of over 55% in size. The conditions noted are these: CellTiter-Glo ATP luminescence, 48 h; viability (% of DMSO control): at 45.8 µM (top of the series) unless noted. In a few lines:
as §1

A short description of assay [10]: Quantitative High-Throughput drug screen in 47 multiple myeloma cell lines against the NCATS MIPE library collection: PE2_PLB cell viability assay (AID 1919869). Also: nearly all actives have a fitted effect of over 35% in size. In short, it runs like this:
as §1

The nature of assay [11]: Quantitative High-Throughput drug screen in 47 multiple myeloma cell lines against the NCATS MIPE library collection: PCM6_Riken cell viability assay (AID 1919870). Also: nearly all actives have a fitted effect of over 30% in size. In short, it runs like this:
as §1

A short description of assay [12]: Quantitative High-Throughput drug screen in 47 multiple myeloma cell lines against the NCATS MIPE library collection: RPMI8226_ATCC cell viability assay (AID 1919871). Also: nearly all actives have a fitted effect of over 30% in size. In a few lines:
as §1

A short description of assay [13]: Quantitative High-Throughput drug screen in 47 multiple myeloma cell lines against the NCATS MIPE library collection: OPM2_DSMZ cell viability assay (AID 1919872). Also: nearly all actives have a fitted effect of over 30% in size. In a few lines: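 Myeloma cells (500 per well) were exposed to MIPE 4.0 compounds by pin transfer and incubated 48 hours at 37C, 5% CO2. Viability was read as ATP by CellTiter-Glo luminescence, normalised to DMSO (100%) and media-only (0%) wells.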

Assay [14] is described as follows: Quantitative High-Throughput drug screen in 47 multiple myeloma cell lines against the NCATS MIPE library collection: KMS11_JCRBsus cell viability assay (AID 1919873). Also: nearly all actives have a fitted effect of over 50% in size. In a few lines: as §1
The nature of assay [15]: Quantitative High-Throughput drug screen in 47 multiple myeloma cell lines against the NCATS MIPE library collection: KMS28BM_JCRB cell viability assay (AID 1919874). Also: nearly all actives have a fitted effect of over 35% in size. In short, it runs like this: as §1
A short description of assay [16]: qHTS drug screen for cell cycle checkpoint inhibitors in PARPi-resistant BRCA-mutant ovarian cancer cell lines. (AID 1963452; calls by dose curve). Particulars: PEO1/OlaR viability, CellTiter-Glo luminescence, 96 h; for Z-AUC: stronger effect = lower value. In a few lines: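 PEO1, PEO4 and PEO1/OlaR ovarian cancer cells, 600 per well, exposed 96 h at 37C to a dilution series. Viability read by CellTiter-Glo luminescence, normalized to DMSO and empty wells; activity summarized as Z-AUC.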
On the technique in general: In qHTS, concentration-response curves come from the screen itself.

A short description of assay [17]: qHTS for identification of novel therapeutic agents for treatment of microphthalmiaassociated transcription factor (MiT) renal cell carcinoma (RCC) (AID 1963991; calls by dose curve). Particulars: CellTiter-Glo, 48 h; for Potency: active = Z-AUC below -0.8 in all three lines; for z-score: stronger effect = lower value. In short, it runs like this: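 Three TFE3-fusion RCC lines (UOK109, UOK124, UOK145), 500 cells/well in complete medium, were treated with MIPE 4.0 compounds for 48 hours at 37 C. Viability was by CellTiter-Glo luminescence, normalized to DMSO (100%) and empty wells (0%); curves fitted over 11 concentrations.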

Setting [18] is: measured here: PEO1 parental Z-AUC.
[19] abbreviates: TFE3-RCC UOK109 viability, measured here: UOK109 Z-AUC.
Setting [20] is: TFE3-RCC viability, measured here: UOK124 Z-AUC.
Where [21] appears, read: TFE3-RCC viability, measured here: UOK145 Z-AUC.

SMILES strings stand for the structures. Records with an inconclusive call do not appear. Calls of active or inactive are those of the source. Unless noted, calls follow the shape of the dose curve; as a rule, active = well fitted cell-killing curve with a large enough effect; inconclusive = small, poorly fitted or top-dose-only effect, or effect the other way; inactive = no such curve, though single readings can be large or run the other way.
Potency is read from the fitted curve at half-maximal effect.

In the case of `CC(C)c1nn(-c2c(Cl)cccc2Cl)c2nc(Cc3ccc(OCCO)cc3)[nH]c(=O)c12`, the Potency in [1] is 118 nM (active); in assay [2], 74.3 nM (active); in [3] it was 74.3 nM (active); in assay [4], 132 nM (active); in assay [5], 209 nM (active); in assay [6], 83.3 nM (active). Further, the Potency in [7] is 187 nM (active); in [8] it was 37.2 nM (active); in [9], 93.5 nM (active); in assay [10], 74.3 nM (active); in [11], 46.9 nM (active); in [12], 118 nM (active). Further, the Potency in assay [13] was 264 nM (active); in assay [14], 52.6 nM (active); in assay [15] it was 209 nM (active); in assay [17] (TFE3-RCC UOK109 viability) it was 132 nM (active). Moreover, the Z-AUC in assay [16] was -1.25 (inactive); in [16] (setting [18]) it was -2.35; in assay [16] (measured here: PEO4 Z-AUC), -1.5. Besides, the z-score in [17] (setting [19]) was -2.2; in assay [17] (setting [20]), -1.63; in [17] (setting [21]), -2.67.

`CCn1cc(-c2ccnc3[nH]c(-c4cccc(CN(C)C)c4)cc23)c(-c2ccc(NC(=O)N(C)C)cc2)n1`: the Potency was 10500 nM (active) in assay [1]; 187 nM (active) in [2]; 4180 nM (active) in [3]; 2960 nM (active) in assay [4]; 14800 nM (active) in [5]; 935 nM (active) in assay [6]. In addition, the Potency in assay [8] is 1480 nM (active); in assay [9], 743 nM (active); in assay [10], 11800 nM (active); in assay [11], 9350 nM (active); in assay [12], 14800 nM (active); in [13], 11800 nM (active). The Potency in [14] is 833 nM (active); in [15] it was 6620 nM (active); in [16], 2450 nM (active). Besides, the Z-AUC in [16] (setting [18]) is -1.7; in assay [16] (measured here: PEO4 Z-AUC), -1.88.

Take `Cc1cc(N2CCOCC2)cc2[nH]c(-c3c(NC[C@@H](O)c4cccc(Cl)c4)cc[nH]c3=O)nc12`: the Potency is 469 nM (active) in assay [1]; 105 nM (active) in assay [2]; 1660 nM (active) in [3]; 469 nM (active) in [4]; 2640 nM (active) in assay [5]; 83.3 nM (active) in assay [6]. The Potency was 187 nM (active) in assay [7]; 148 nM (active) in assay [8]; 66.2 nM (active) in assay [9]; 148 nM (active) in assay [10]; 469 nM (active) in [12]; 3720 nM (active) in assay [13]. In addition, the Potency in assay [14] is 26.4 nM (active). The results for the Z-AUC in assay [16], in assay [16] (setting [18]) and in assay [16] (measured here: PEO4 Z-AUC) were -0.44 (inactive), -0.435 and -0.57, respectively.

In the case of `CCN1CCN(CC(=O)Nc2ccc(-c3cccc4c(=O)cc(N5CCOCC5)oc34)c3sc4ccccc4c23)CC1`, the Potency in assay [1] is 2090 nM (active); in assay [2] it was 46.9 nM (active); in assay [3], 1050 nM (active); in [4], 264 nM (active); in assay [5], 18700 nM (active); in [6], 2350 nM (active). Moreover, the Potency is 935 nM (active) in [7]; 469 nM (active) in [8]; 187 nM (active) in assay [9]; 833 nM (active) in [10]; 1480 nM (active) in assay [11]; 1870 nM (active) in [12]. The Potency is 3720 nM (active) in [13], 332 nM (active) in assay [14], 4690 nM (active) in assay [15] and 2640 nM (active) in assay [17] (TFE3-RCC UOK109 viability). Moreover, the Z-AUC was -1.21 (inactive) in assay [16], -0.89 in assay [16] (setting [18]) and -0.929 in assay [16] (measured here: PEO4 Z-AUC). Further, the z-score in assay [17] (setting [19]) was -2; in [17] (setting [20]), -1.8; in assay [17] (setting [21]), -2.12.

The record behind these values is PubChem BioAssay (NCATS).
